Data taken from PubChem BioAssay (NCI).
The panel holds about 83,000 compounds, 20% with a hit somewhere; the sample as a whole holds those more often.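 Single-dose data. Exposure time 48 hours. Values below 10 considered active.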 Calls of active or inactive are those of the source.

tested on: SK-MEL-2 melanoma; test: NCI-60 one-dose screen, 48 h (100 = growth as untreated, 0 = no growth, -100 = all killed); conditions: 10 µM
Procedure: Growth inhibition of the SK-MEL-2 human tumor cell line is measured as a screen for anti-cancer activity. Cells are grown in 96 well plates and exposed to the test compound for 48 hours. Compounds are tested at a single concentration, which is 10^-5 M for most compounds. The reported endpoint is percent growth (GI% or GIPRCNT), where numbers from 0 - 100% represent growth inhibition, and numbers from -100% - 0 represent cell death. For example, a value of 40 represents 60% growth inhibition. A value of 0 means no net growth occurred over the course of the experiment. A value of -40 indicates 40% of cells at the beginning of the experiment died by the end of the experiment. A value of -100 means all cells are dead at the end of the experiment.
NCI-60 Human Tumor Cell Lines Screen was performed using the standard one-dose NCI protocol, which is described in more detail at https://dtp.cancer.gov/discovery_development/nci-60/default.htm.
Compounds with GIPRCNT values below 10 were considered active. Activity score was based on GIPRCNT using the following formula: […]
Score is 0 for GIPRCNT values of 100 or above, 50 for GIPRCNT values of 0, and 100 for GIPRCNT values of -100.

SMILES	growth
COc1ccc2c(c1)CCc1c-2n[nH]c1-c1[nH]nc2c1CCc1cc(OC)ccc1-2	61.7% (inactive)
CC(=O)c1c[nH]c2ccccc12	161% (inactive)
CCOC(=O)c1[nH]c(C)c(C(C)=O)c1C	122% (inactive)
NC(=S)NN=C1CCCC1	104% (inactive)
O=C(O)C(c1ccccc1)C(O)c1ccccc1 (stereo not given)	99.6% (inactive)
CN(C)c1ccc(CNC(C(=O)c2ccccc2)c2ccccc2)cc1 (stereo not given)	74.5% (inactive)
O=C1C=C(Nc2ccc([N+](=O)[O-])cc2)c2ccccc2C1=O	-7.97% (active)
CCCCOC(=O)c1ccc(C(C)C)cc1	99.7% (inactive)
CN(C)Cc1cc(C(C)(C)CC(C)(C)C)ccc1O	71.1% (inactive)
COc1cc(/C=C(\C#N)C(=O)c2ccccc2)ccc1OCc1ccccc1	127% (inactive)
Cc1cc(C)c(N)c(S(=O)(=O)O)c1	93.6% (inactive)
N#CCCc1ccc(O)cc1	104% (inactive)
Cc1ccc(O)c(C(=O)c2ccccc2)c1	107% (inactive)
O=[N+]([O-])c1ccc(N=Nc2ccc(O)c3ccccc23)cc1	43.2% (inactive)
O=[N+]([O-])c1ccc(S(=O)(=O)NN=C2CCCCC2)cc1	147% (inactive)
Cc1cc(N)ccc1-c1ccc(N)cc1C	86.3% (inactive)
C1CNC(C2=NCCN2)=N1	116% (inactive)
CCC(C)(C)C1CCC(O)CC1 (stereo not given)	103% (inactive)
COCCOC(=O)c1ccc(C(C)C)cc1	96.9% (inactive)
CC[N+](C)(CC)CCO	109% (inactive)

SMILES	growth
COc1ccc2c(NCCCCCCCCNc3c4ccccc4nc4cc(OC)ccc34)c3ccccc3nc2c1	-67.3% (active)
CCCCCCCCCCCCCC(=O)Oc1ccc[nH]c1=O	115% (inactive)
COc1cccc(Sc2ccc([N+](=O)[O-])c3no[n+]([O-])c23)c1	86.2% (inactive)
Cc1cc(NC(=O)CSCC(=O)O)no1	122% (inactive)
CCCCC(O)c1ccccc1 (stereo not given)	109% (inactive)
Cc1cc(C(O)(c2ccc(Nc3ccccc3)cc2)c2ccc(Nc3ccc(S(=O)(=O)O)cc3)cc2)ccc1N (stereo not given)	-33.1% (active)
CC1(C)OC(=O)C(c2ccsc2)C(=O)O1	112% (inactive)
O=C(Cc1ccccc1)Cc1ccccc1	90.1% (inactive)
CCOC(=O)c1[nH]c(C)c(C(=O)O)c1C	124% (inactive)
Sc1ccc(Nc2c3ccccc3nc3ccccc23)cc1	40.7% (inactive)
Cc1c(C(=O)O)c(=O)n(-c2ccccc2)n1C	116% (inactive)
COc1cccc(O)c1O	72.4% (inactive)
CC(C)=NNc1ccc([N+](=O)[O-])cc1[N+](=O)[O-]	113% (inactive)
COc1ccc(C2OC(N)=C(O)C2=O)cc1OC (stereo not given)	117% (inactive)
CCS(=O)(=O)CCCl	102% (inactive)
c1ccc2c(c1)Sc1ccccc1S2	112% (inactive)
COc1cc(/C=N\Nc2ccccc2)ccc1OC(=O)c1ccccc1	64.3% (inactive)
CCCCCCCCOC(=O)c1ccccn1	103% (inactive)
CS(=O)CC1=NC(=N)N=C1CS(C)=O (stereo not given)	115% (inactive)
COc1ccc(C(=O)C(Br)C(Br)C(=O)O)cc1 (stereo not given)	94% (inactive)
